Measured values taken from PubChem BioAssay (Tox21).
“And” between values parts separate entries of the source, which are not always exact repeats. Equal entries are not always repeated. Records with an inconclusive call do not appear. A call without a number means that no potency is given here. The source made the active and inactive calls. The call rests on the fitted dose curve; in most records, active means well fitted inhibition curve with a large enough effect in the repeat runs; inconclusive means weak or mixed curves; inactive means flat fitted curve, though single readings scatter.

Assay: qHTS assay to identify small molecule HDAC inhibitors (AID 1259364);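 further: wild-type HCT-116 cells with endogenous class I/II HDAC activity; nearly all actives have a fitted effect of over 45% in size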
Details: HCT-116 HDAC-Glo I/II luminescence, 2 h; series mostly up to 92.4 µM
Outline: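 HCT-116 wt cells, 1,500/well, overnight attach. Compounds (DMSO) 2 h, 37 °C. HDAC-Glo I/II, 30 min RT. Luminescence.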
Potency means the concentration at half of the fitted maximal effect.

Structure (SMILES)	Potency
O=C(O)CCC(=O)O	inactive
Oc1ccc(/C=C/c2cc(O)cc(O)c2)cc1	1.95 µM (active) and 1.22 µM (active) and 2.98 µM (active)
Cc1ccc(C)c(OCCCC(C)(C)C(=O)O)c1	inactive
O=C(O)c1[nH]n(-c2ccc(S(=O)(=O)O)cc2)c(=O)c1N=Nc1ccc(S(=O)(=O)O)cc1	inactive
CC(O)CN(CCN(CC(C)O)CC(C)O)CC(C)O (configuration not stated)	inactive
CCCCCCCCCCCCCCCC(=O)O	inactive
O=C(O)C(=O)O	inactive
NC(=O)c1cnccn1	inactive
Cc1ccccc1C(OCCN(C)C)c1ccccc1 (configuration not stated)	inactive
c1ccc2[nH]ccc2c1	inactive
CC(C)(Oc1ccc(C2CC2(Cl)Cl)cc1)C(=O)O (configuration not stated)	inactive
CCCC(CCC)C(=O)O	inactive
O=C(O)CS	inactive
COc1c2occc2cc2ccc(=O)oc12	inactive
O=c1ccc2ccccc2o1	inactive
CCC1(c2ccccc2)C(=O)NCNC1=O	inactive
CCCNC(=O)NS(=O)(=O)c1ccc(Cl)cc1	inactive
O=c1cc[nH]c(=S)[nH]1	inactive
NC(=O)c1ccccc1O	inactive

Structure (SMILES)	Potency
Cn1cc[nH]c1=S	inactive
Cn1c(=O)c2[nH]cnc2n(C)c1=O	inactive
Cc1cc(=O)[nH]c(=S)[nH]1	inactive
COc1ccc2[nH]cc(CCNC(C)=O)c2c1	inactive
CC(C)[C@@H]1CC[C@@H](C)C[C@H]1O	inactive
Nc1ccn([C@H]2CC[C@@H](CO)O2)c(=O)n1	inactive
CC(=O)OCC(COC(C)=O)OC(C)=O	inactive
O=C(O)c1cc(N=Nc2ccc(S(=O)(=O)Nc3ccccn3)cc2)ccc1O	27.3 µM (active)
O=C1NC(=O)c2ccccc21	inactive
O=C(C1CCCCC1)N1CC(=O)N2CCc3ccccc3C2C1 (configuration not stated)	inactive
Cc1ccc(S(=O)(=O)NC(=O)NN2CCCCCC2)cc1	inactive
O=C(O)c1cccc([N+](=O)[O-])c1	inactive
CC(=O)NS(=O)(=O)c1ccc(N)cc1	inactive
O=C(O)c1cccnc1	inactive
CC(O)CO (configuration not stated)	inactive
CCCC(O)C(CC)CO (configuration not stated)	inactive
O=C(O)/C=C\C(=O)O	inactive
CC(=O)Nc1nnc(S(N)(=O)=O)s1	inactive
